Compound activity deposited in PubChem BioAssay by National Center for Advancing Translational Sciences (NCATS).
Sampled rows, rich in hits. Any-hit rate of the full collection: about 21%.
NS1 inh: inhibitors of influenza NS1 protein function; Potency, µM (doses to about 46.1 µM), for inactives: at the highest dose activity, positive = more growth; actives 0.4% (n = 270,000); AID 2326; calls by dose curve; further: potency means the concentration at half of the fitted maximal effect; actives are rising curves; nearly all actives have a fitted effect of over 50% in size
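OD600 was taken as the measure of yeast growth restored by compound in an NS1-expressing S. cerevisiae strain. Cells had been washed out of glucose medium and diluted 1:100 into galactose -URA medium, pH 6.0.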
Pf growth 96h: P. falciparum growth inhibition at 96 hours | P. falciparum luciferase reporter growth, 96 h | Potency, µM (highest dose often 28.7 µM), for the others: at the highest dose activity change, negative = inhibition, most hits filed as inhibitors | actives 6.9% (n = 320,000) | AID 504834; further: potency means the concentration at half of the fitted maximal effect; on the % scale 0 is the no-effect control and ±100 the full control effect
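Two-generation exposure (96 h) targets delayed-death phenotype. Reporter parasites carrying integrated firefly luciferase, in red cells at 2% hematocrit and 0.05% parasitemia final, kept at 37 C, 5% CO2; luminescence loss indicates inhibition.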
Shiga toxin inh: inhibitors of Shiga toxin in Vero cells. Vero cells, Shiga toxin protein synthesis inhibition reporter. inhibition, % at 38.7 µM. actives 9.2% (n = 290,000). AID 2315; in the data active means inhibition mostly above about 28%, no sharp cut-off; inactive means mostly below about 43%; further: 0% is about no effect
CHX counter: affects cycloheximide protein synthesis inhibition readout, counter-screen. actives 12% (n = 300,000). cell reporter, cycloheximide protein synthesis inhibition counterscreen. max response, %; in the data active means max response mostly above about 13%, no sharp cut-off; inactive means mostly below about 14%; further: read at 38.3 µM for the half of the compounds with a filed dose; 0% is about no effect
Sm TGR inh: blocks Schistosoma mansoni thioredoxin glutathione reductase. Q962Y6. purified TGR, DTNB reduction, TNB absorbance 405 nm. Potency, µM (titrated, usually from 114 µM), for the others: at the top dose activity change, negative = inhibition, actives largely listed as inhibitors. actives 3% (n = 360,000). AID 485364; further: potency means the concentration at half of the fitted maximal effect; on the % scale 0 is the no-effect control and ±100 the full control effect; nearly all actives have a fitted effect of over 60% in size
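Kinetic colorimetric format: TGR-catalysed, NADPH-driven DTNB reduction monitored via TNB absorbance. Enzyme dispensed at 20 nM; compound exposure 15 min at room temperature before reaction start.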
Pf growth 48h: P. falciparum growth inhibition at 48 hours (one generation); P. falciparum luciferase growth in erythrocytes, 48 h; Potency, µM (top dose mostly 28.7 µM), without a hit: at the highest dose activity change, negative = inhibition, actives largely listed as inhibitors; actives 5.9% (n = 310,000); further: potency means the concentration at half of the fitted maximal effect; on the % scale 0 is the no-effect control and ±100 the full control effect
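Cell-based growth assay: transgenic P. falciparum expressing firefly luciferase, cultured in red cells within RPMI 1640 containing 0.5% w/v Albumax, 24 mM bicarbonate and gentamycin. A drop in luciferase activity indicates inhibition.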
Active calls of the source: *; ? = inconclusive; . = no result shown; + = active, no number; [ ] = remark or other dose. Unless noted, the call rests on the fitted dose curve; in most records, active means well fitted curve in the direction sought with a large enough effect; inconclusive means small, poorly fitted or top-dose-only effect, or another doubt; inactive means no such curve, though single readings can be large; an effect the other way counts as inactive or inconclusive.

SMILES | NS1 inh | Pf growth 96h | Shiga toxin inh | CHX counter | Sm TGR inh | Pf growth 48h
COc1ccc(N(C(=O)C2COc3ccccc3O2)C(C(=O)NC2CCCCC2)c2ccccc2)cc1OC (stereo not drawn) | ? | ? | 8.4 | -2.9 | 0.6% | 7.38µM*
Cc1ccc(CNc2ncnc3ccc(-c4c(C)noc4C)cc23)cc1 | . | . | 25.2 | 12.5 | . | .
COc1cccc(NC(=O)CSc2nc3ccccc3c3nc4ccccc4n23)c1 | -9.8% | 13.8% | -4.7 | 5.0 | 5.5% | 13.1µM*
CN1/C(=C\C(=O)c2cccs2)C(C)(C)c2ccccc21 | -23.0% | 21.3% | 16.0 | 24.6* | -13.3% | 9.28µM*
CC(Sc1n[nH]c(N)n1)C(=O)NC1CCCCC1C (stereo not drawn) | 9.8% | 1.5% | -2.2 | -2.1 | 2.7% | 85.5%
O=C(CCc1ccc(S(=O)(=O)NCCc2ccccc2)cc1)Nc1ccc2c(c1)OCO2 | 7.2% | . | 12.9 | 1.4 | 4.4% | ?
O=C(NC1CCS(=O)(=O)C1)Oc1ccccc1 (stereo not drawn) | -2.1% | -4.2% | -22.2 | -6.1 | 2.8% | .
COC(=O)[C@@H](Cc1c[nH]c2ccccc12)NC(=O)C1CCCN(S(=O)(=O)c2ccc(C)cc2)C1 (stereo partly drawn) | 5.5% | ? | -15.3 | -5.0 | -0.2% | ?
COc1ccc(OC)c(CNn2c(-c3cccc(C)c3)nc3ccccc3c2=O)c1 | -8.0% | 8.28µM* | 3.3 | -0.8 | -2.2% | .
Cc1ccc(NC(=O)CNCc2cccs2)c(Br)c1 | -8.0% | 7.2% | 66.8* | 34.7* | -14.5% | 7.0%
CC(=O)c1cccc(NC(=O)C2CCCN(c3nnc(-n4cccc4)s3)C2)c1 (stereo not drawn) | . | . | . | . | 1.1% | .
COc1ccc(C[C@H]2CN3C(=NC[C@@H]3Cc3ccccc3)N2CCNC(=O)CCC2CCCCC2)cc1 | 3.6% | 2.94µM* | -24.2 | -3.5 | -9.9% | 3.7µM*
COc1ccc2cc(CCNC(=O)c3cccs3)c(=O)[nH]c2c1 | 3.9% | 30.7% | 54.3* | 47.5* | -4.6% | ?
Cc1ccc(NC(=O)COC(=O)C2(c3ccc(Cl)cc3)CCCC2)cc1 | -3.7% | ? | -9.2 | 16.9 | 3.3% | ?
COc1cc(-c2ccc3c(=O)c4ccccc4n(C)c3c2)cc(OC)c1OC | -59.1% | 4.65µM* | 16.0 | 10.7* | -16.9% | ?
O=C(CSCc1ccc(Cl)cc1)Nc1cc([N+](=O)[O-])ccc1O | -5.2% | 25.5% | 45.6* | 15.7 | . | ?
CC(=O)N(C)c1ccc(NC(=O)COc2ccc(Br)cc2C)cc1 | -13.6% | -3.3% | -7.8 | -2.9 | 3.5% | -6.2%
CC1(C)CC(CCN(Cc2ccccc2)C(=O)c2ccco2)(c2ccccc2)CCO1 (stereo not drawn) | -23.8% | 1.85µM* | -8.0 | -1.8 | -16.4% | ?
O=C(Nc1ccc(-c2csc(Nc3ccccc3)n2)cc1)c1ccccc1 | 3.7% | ? | 15.8 | 2.0 | -15.3% | ?
COc1ccc(/C(O)=C/c2nc3ccc(C(=O)NCCc4cccc(C)c4)cc3[nH]c2=O)cc1OC | ? | ? | -12.9 | -0.6 | 4.6% | 4.65µM*
COc1ccc(NC(=O)c2ccccc2C)cc1 | -12.6% | 3.5% | . | 33.5* | -9.3% | 205.3%
CNC(=O)c1ccccc1NC(=O)c1c(O)c2c([nH]c1=O)CCCC2 | -15.3% | 76.8% | 13.7 | 10.3 | 0.1% | 38.5%
CCOC(=O)N1CCC(NC(=O)c2cc3c(-c4cccc(OC)c4)nn(C)c3s2)CC1 | 3.4% | . | -8.1 | -1.6 | -1.3% | 9.28µM*
CCC1=Nc2cc(C(=O)NC3CCCC3)ccc2Sc2ccc(Cl)cc21 | . | . | . | . | 6.2% | .
CCOc1cccc(CC(=O)Nc2ccc3nc(N4CCCCC4)cc(C)c3c2)c1OCC | . | . | . | . | 2.0% | .
SMILES | NS1 inh | Pf growth 96h | Shiga toxin inh | CHX counter | Sm TGR inh | Pf growth 48h
O=C(CC12CC3CC(C1)CC(CC(=O)NC1=NCCS1)(C3)C2)NC1=NCCS1 | -5.6% | . | 1.6 | -4.2 | -5.3% | 9.28µM*
c1ccc(CN2CCC(N3CCN(Cc4ccc5c(c4)OCO5)CC3)CC2)cc1 | -0.9% | ? | -6.4 | -3.0 | -10.2% | 14.7µM*
CCN(CC)CCn1c2ccccc2c2cnc(N)c(C#N)c21 | -7.7% | 2.62µM* | -7.6 | -4.0 | -9.7% | 2.62µM*
CCOC(=O)c1c(C)[nH]c(C)c1S(=O)(=O)N(C)CC(=O)Nc1ccc(CC)cc1 | . | . | . | . | 9.9% | .
FC(F)(F)c1ccc(CSc2ccccn2)cc1 | -1.2% | 12.4% | 53.3* | 18.5* | -4.1% | 19.4%
Cc1cccc(-c2cccc(NC(=O)C3CCCN(C(=O)c4cccnc4)C3)c2)c1 (stereo not drawn) | 7.4% | ? | -4.0 | 1.5 | 0.0% | 0.8%
COC(=O)C1=C(C)Nc2c(c(=O)n(C)c(=O)n2C)C1c1ccc(Cl)cc1 (stereo not drawn) | 2.4% | 1.8% | -6.6 | -0.3 | 6.7% | -23.2%
CC1CCCN(C(=O)C23CCC(C)(C(=O)C2)C3(C)C)C1 (stereo not drawn) | 3.8% | 9.28µM* | 10.9 | -1.1 | -3.3% | 7.6%
O=C(Nc1ccc2c(c1)OCO2)C1CC1 | . | 82.1% | . | . | -2.5% | 104.4%
CCc1cccc(-n2nnc(-c3nc(-c4cccs4)no3)c2N)c1 | . | . | . | . | 1.4% | .
O=C1CCc2cc(NS(=O)(=O)c3ccc(Br)cc3)cc3c2N1CC3 | . | -29.9% | . | . | 6.4% | -4.8%
Cc1ccc(S(=O)(=O)N2CCN(C)CC2)c2nsnc12 | 0.9% | 6.2% | -5.4 | -4.1 | 1.8% | 18.8%
Cc1ccc(S(=O)(=O)NC(C)C(c2cccs2)N2CCN(C)CC2)cc1 (stereo not drawn) | -0.6% | 10.4µM* | -4.5 | -4.2 | -20.1% | -21.4%
Cn1cnc(Sc2ncnc3nc[nH]c23)c1[N+](=O)[O-] | 3.6% | -26.6% | 7.1 | 6.6 | ? | -27.4%
COC(=O)c1ccc(C2c3c(oc4ccccc4c3=O)C(=O)N2c2nc(C)c(C(=O)OC)s2)cc1 (stereo not drawn) | . | . | . | . | 3.0% | .
COc1ccc(-c2cc(-c3cc(F)ccc3O)[nH]n2)cc1OC | -2.5% | ? | 78.1* | 37.7* | -23.2% | 32.3%
Cn1cc(SCC(=O)Nc2nccs2)c2ccccc21 | -15.6% | 70.0% | 83.3* | 39.5* | -10.6% | 61.8%
COc1ccc(NC(=O)C2CCN(S(=O)(=O)c3cccc4cccnc34)CC2)cc1OC | -35.8% | 6.57µM* | 18.4 | 0.9 | 1.9% | -6.6%
COC(=O)Cn1ccc2cc(S(=O)(=O)N3CCCCC3)ccc21 | 2.7% | 5.86µM* | 13.4 | -1.4 | 3.2% | 17.1%
CCC(C)(C)n1nnnc1C(c1ccc2ncccc2c1)N1CCN(c2ccc(O)cc2)CC1 (stereo not drawn) | 5.3% | ? | -8.6 | 0.9 | 50.1µM* | ?
COc1ccc(NC(=O)c2sc3nc[nH]c(=O)c3c2C)cc1OC | . | . | . | . | 24.2% | .
O=C(CSCc1ccc([N+](=O)[O-])cc1)Nc1ccccc1C(=O)O | 2.7% | 9.28µM* | -18.4 | 1.7 | -3.6% | 1.7%
O=C(O)c1ccccc1C(=O)Nc1cc(-c2ccccc2)[nH]n1 | 1.7% | 50.5% | -2.3 | 1.5 | 23.2% | 63.0%
